Experimental findings from PubChem BioAssay (NCATS) are described below.

The target of assay [1] is Luciferin 4-monooxygenase (Photinus pyralis) (UniProt P08659). The assay can be described thus: Biochemical firefly luciferase enzyme assay for NPC (AID 624030).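 Also: purified P. pyralis luciferase at 10 nM with luciferin and ATP substrate; series mostly up to about 59 µM; 0% = DMSO and -100% = full luciferase inhibition by PTC124 control; nearly all actives have a fitted effect of over 70% in size.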 An outline of the steps: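 Direct inhibition of firefly luciferase enzyme (10 nM final, 50 mM Tris Acetate) assessed by luminescence within 5 minutes. Percent activity scaled between DMSO and PTC124 positive control, with concentration-effect curves classified by fit quality and response.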

The nature of assay [2]: S16 Schwann cell viability assay (CellTiter-Glo assay) (AID 624031).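 Also: native untransfected S16 rat Schwann cells; series mostly up to about 58 µM; plate controls were DMSO-treated cells for no effect and cell-free wells for full effect; nearly all actives have a fitted effect of over 70% in size.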 A digest of the protocol: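 Parental S16 cells, 24 h compound, 37 °C. ATP-luminescence viability; DMSO = 0% activity, empty wells as reference; curves classified by fit quality and efficacy.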
(In general: ATP-based viability assays read luminescence as a measure of living cells.)

A short description of assay [3]: S16 Schwann cell PMP22 intronic element firefly luciferase assay (AID 624032). Also: nearly all actives have a fitted effect of over 30% in size. Also: potency is read from the fitted curve at half-maximal effect.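 As to activity change, negative = inhibition: series mostly up to about 58 µM; plate controls were DMSO for no effect and PTC124 positive control mean for full effect.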 A digest of the protocol:
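Luciferase reporter of PMP22 intronic-element expression in stably transfected S16 rat Schwann cells, read by ONE-Glo luminescence after 24 h compound exposure at 37 C. Activity scaled between DMSO (0%) and positive-control PTC124; concentration-effect curves quality-classified.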

In assay [4] the target is Glutaminase kidney isoform, mitochondrial (Homo sapiens) (UniProt O94925). The experiment in a line: qHTS for Inhibitors of Glutaminase (GLS): LOPAC Validation (AID 624146). Also: nearly all actives have a fitted effect of over 60% in size. Also: potency is read from the fitted curve at half-maximal effect.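 As to activity change, negative = inhibition: glutamate product detected by oxidase and peroxidase coupled Amplex red fluorescence gain; series mostly up to about 46 µM; % is scaled to controls: 0 for no effect and ±100 for the full control effect.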 A digest of the protocol:
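Assay buffer: 45 mM KH2PO4 pH 8.2, 0.02% Tween-20. hKGA acts on L-glutamine (1 mM solution added); product glutamate is reported by an oxidase/peroxidase Amplex Red coupling, with fluorescence taken at baseline and 30 min.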
On the technique in general: Quantitative high-throughput screening tests each substance at several concentrations.

Assay [5] in a line: qHTS of Trypanosoma Brucei Inhibitors: LOPAC Validation (AID 624147). Also: 0% is about no effect. An outline of the steps:
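Readout: single end-point luminescence (Kinase-Glo Plus, 10 min). Reaction conditions were TbPYK/substrate plus 130 uM ADP, 45 min at RT, pH 7.2 TEA buffer. No-enzyme wells served as controls, and data were normalized before concentration-response fitting.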

Assay [6] has as its target Glucagon-like peptide 1 receptor (Homo sapiens) (UniProt P43220). The assay can be described thus: qHTS of GLP-1 Receptor Agonists: LOPAC Validation (AID 624148).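 Also: luminescence from a luciferase reporter switched on by cAMP; 0% is about no effect; higher luminescence signal means agonism.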 An outline of the steps:
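Agonism scored as increased luciferase luminescence driven by cAMP in HEK293 clones carrying GLP-1R. Cells settled 12 hours, received compound for 4-6 hr at 37 deg C, 5% CO2, and were read after 12 min detection reagent at RT.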

Assay [7] in a line: qHTS of Nrf2 Activators: LOPAC Validation (AID 624149). Also: 0% is about no effect. A digest of the protocol: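 Luciferase signal from ARE activation, read with Steady-Glo after 30 min at room temperature. Compounds were pin-transferred onto AREc32_Fluc cells (1000/well, OPTI-MEM/5% FBS, seeded overnight) and left 24 hr at 37 deg C.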
Assay [8] can be described thus: HTS Assay for Allosteric Antagonists of the Human D2 Dopamine Receptor: Hit Validation in HTRF (AID 624455).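 Also: stable D1 dopamine receptor cell line scored for blocking the D1 response; % is scaled to controls: 0 for no effect and ±100 for the full control effect.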 An outline of the steps: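 Inhibition of the D1-mediated response was measured by HTRF. Cells used were a line stably expressing the D1 dopamine receptor.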
The target in assay [9] is Voltage-gated inwardly rectifying potassium channel KCNH2 (Homo sapiens) (UniProt Q12809). The assay can be described thus: qHTS Assay for Small Molecule Inhibitors of the Human hERG Channel Activity (AID 588834).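 Also: top concentration of the series differs between compounds; % is scaled to controls: 0 for no effect and ±100 for the full control effect; lower thallium flux fluorescence means stronger hERG block; nearly all actives have a fitted effect of over 50% in size.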 An outline of the steps:
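Step 1: BacMam hERG transduction of U2OS, 4 hrs RT. Step 2: overnight 37 °C, plate 2000 cells/well, 4 hr. Step 3: FluxOR load, compound 10 min, stimulate, read fluorescence.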

A short description of assay [10]: S16 Schwann cell PMP22 intronic element beta-lactamase assay (AID 624044; calls by dose curve;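 also: 0% = DMSO and -100% = potassium clavulanate positive control; nearly all actives have a fitted effect of over 15% in size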). A digest of the protocol: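 Beta-lactamase reporter under a PMP22 intronic regulatory element in stable S16 rat Schwann cells; 24 h compound exposure. 460 nm blue signal normalized between DMSO (0%) and potassium clavulanate, with 535 nm FRET tracking viability; curves classed by r2 and response.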

A number with no mark means an inactive call. Records with an inconclusive call do not appear. Activity calls are given as the source filed them. Unless noted, calls follow the shape of the dose curve; as a rule, active = well fitted curve in the direction sought with a large enough effect; inconclusive = small, poorly fitted or top-dose-only effect, or another doubt; inactive = no such curve, though single readings can be large; an effect the other way counts as inactive or inconclusive.

Luciferin 4-monooxygenase (Photinus pyralis), sequence (P08659 whole entry, looked up): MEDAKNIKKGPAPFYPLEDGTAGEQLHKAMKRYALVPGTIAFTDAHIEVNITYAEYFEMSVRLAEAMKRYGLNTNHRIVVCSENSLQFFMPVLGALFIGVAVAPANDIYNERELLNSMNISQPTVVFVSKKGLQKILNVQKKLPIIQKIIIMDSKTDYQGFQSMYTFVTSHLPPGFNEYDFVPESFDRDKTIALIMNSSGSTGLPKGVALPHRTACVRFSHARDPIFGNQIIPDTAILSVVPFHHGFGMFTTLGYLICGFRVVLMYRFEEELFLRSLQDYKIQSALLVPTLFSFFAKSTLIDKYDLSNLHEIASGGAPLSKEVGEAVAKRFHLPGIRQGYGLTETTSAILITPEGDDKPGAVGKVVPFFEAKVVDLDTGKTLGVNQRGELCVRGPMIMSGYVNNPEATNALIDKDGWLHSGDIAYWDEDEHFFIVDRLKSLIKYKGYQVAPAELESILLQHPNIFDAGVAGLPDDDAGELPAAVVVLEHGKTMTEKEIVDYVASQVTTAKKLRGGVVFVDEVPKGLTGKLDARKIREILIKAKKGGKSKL
Glucagon-like peptide 1 receptor (Homo sapiens), sequence (P43220 whole entry, looked up): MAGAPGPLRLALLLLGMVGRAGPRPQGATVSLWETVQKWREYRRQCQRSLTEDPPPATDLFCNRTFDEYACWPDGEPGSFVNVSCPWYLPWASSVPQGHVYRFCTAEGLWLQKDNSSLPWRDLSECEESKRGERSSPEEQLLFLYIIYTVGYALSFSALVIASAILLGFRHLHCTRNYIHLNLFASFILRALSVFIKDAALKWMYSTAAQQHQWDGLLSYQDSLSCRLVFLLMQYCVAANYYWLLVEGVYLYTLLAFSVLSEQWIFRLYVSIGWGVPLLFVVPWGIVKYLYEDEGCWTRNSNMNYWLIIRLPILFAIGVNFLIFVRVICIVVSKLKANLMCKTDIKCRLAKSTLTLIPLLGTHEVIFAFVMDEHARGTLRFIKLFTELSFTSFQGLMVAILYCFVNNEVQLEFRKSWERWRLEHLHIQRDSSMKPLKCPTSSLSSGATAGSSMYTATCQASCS
Glutaminase kidney isoform, mitochondrial (Homo sapiens), sequence (O94925 whole entry, looked up, canonical isoform): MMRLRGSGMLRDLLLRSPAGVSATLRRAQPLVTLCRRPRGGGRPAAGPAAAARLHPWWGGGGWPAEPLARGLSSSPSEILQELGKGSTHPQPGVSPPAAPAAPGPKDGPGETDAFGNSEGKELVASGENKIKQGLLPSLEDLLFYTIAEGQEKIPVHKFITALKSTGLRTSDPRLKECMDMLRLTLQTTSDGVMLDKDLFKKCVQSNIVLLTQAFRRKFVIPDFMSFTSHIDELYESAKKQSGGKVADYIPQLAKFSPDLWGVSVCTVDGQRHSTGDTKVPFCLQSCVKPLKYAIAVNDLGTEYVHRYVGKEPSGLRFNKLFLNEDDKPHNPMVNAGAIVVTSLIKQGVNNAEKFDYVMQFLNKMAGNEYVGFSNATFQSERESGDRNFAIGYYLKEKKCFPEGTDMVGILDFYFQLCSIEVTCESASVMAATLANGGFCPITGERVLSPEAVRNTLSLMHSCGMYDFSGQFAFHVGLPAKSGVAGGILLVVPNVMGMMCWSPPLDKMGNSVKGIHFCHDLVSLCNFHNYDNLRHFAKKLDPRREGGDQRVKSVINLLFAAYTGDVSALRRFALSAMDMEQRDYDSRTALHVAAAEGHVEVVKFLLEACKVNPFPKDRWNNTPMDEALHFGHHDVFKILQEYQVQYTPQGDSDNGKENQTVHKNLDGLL
Voltage-gated inwardly rectifying potassium channel KCNH2 (Homo sapiens), sequence (Q12809 whole entry, looked up): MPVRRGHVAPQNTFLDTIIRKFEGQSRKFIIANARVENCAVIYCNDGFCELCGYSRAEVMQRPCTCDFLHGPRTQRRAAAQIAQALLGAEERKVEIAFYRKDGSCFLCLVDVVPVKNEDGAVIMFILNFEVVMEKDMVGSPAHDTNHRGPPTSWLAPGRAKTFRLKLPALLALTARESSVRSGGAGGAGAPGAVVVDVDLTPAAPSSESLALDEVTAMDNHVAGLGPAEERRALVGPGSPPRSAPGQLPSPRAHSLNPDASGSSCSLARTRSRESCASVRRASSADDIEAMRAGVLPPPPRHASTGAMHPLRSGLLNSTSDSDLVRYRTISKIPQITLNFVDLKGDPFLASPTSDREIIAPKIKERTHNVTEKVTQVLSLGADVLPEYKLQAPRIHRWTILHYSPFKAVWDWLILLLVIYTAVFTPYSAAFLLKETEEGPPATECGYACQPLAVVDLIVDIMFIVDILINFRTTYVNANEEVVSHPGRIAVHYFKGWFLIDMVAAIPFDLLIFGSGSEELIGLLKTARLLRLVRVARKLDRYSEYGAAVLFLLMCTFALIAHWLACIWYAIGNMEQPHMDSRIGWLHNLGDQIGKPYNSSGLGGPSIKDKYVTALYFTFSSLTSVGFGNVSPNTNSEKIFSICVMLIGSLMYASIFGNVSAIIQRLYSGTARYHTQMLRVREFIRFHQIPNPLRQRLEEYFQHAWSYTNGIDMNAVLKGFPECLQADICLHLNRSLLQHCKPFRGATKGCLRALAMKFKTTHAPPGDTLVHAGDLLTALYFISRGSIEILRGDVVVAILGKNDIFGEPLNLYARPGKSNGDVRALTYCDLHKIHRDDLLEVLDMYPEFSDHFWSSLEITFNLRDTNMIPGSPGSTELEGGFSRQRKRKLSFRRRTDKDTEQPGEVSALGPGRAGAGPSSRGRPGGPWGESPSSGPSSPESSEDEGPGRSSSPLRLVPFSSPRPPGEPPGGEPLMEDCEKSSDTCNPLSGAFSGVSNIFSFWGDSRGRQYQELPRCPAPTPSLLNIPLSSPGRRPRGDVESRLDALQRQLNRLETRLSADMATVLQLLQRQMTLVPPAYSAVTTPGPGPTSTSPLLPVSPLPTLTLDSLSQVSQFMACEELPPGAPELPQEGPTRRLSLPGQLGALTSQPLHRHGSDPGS

In the case of `COP(=S)(OC)Oc1cc(Cl)c(Cl)cc1Cl`, the Potency entry in [1] was “inactive”.

Regarding `CCC(C)(C)c1ccc(O)cc1`, the Potency result in assay [1] and in assay [3] was “inactive” in each case. Also, in assay [2], the compound was called inactive.

On to `CC(C)NC(C)C`, for which the Potency result in assay [1] and in assay [3] was “inactive” in each case.

In the case of `O=P1(N(CCCl)CCCl)NCCCO1` (stereo not given), the Potency entry in assay [1], in [3], in [4] and in assay [8] was “inactive” in each case. The result in [2], in assay [5], in [6] and in [7] was inactive.

`CCCCC/C=C\C/C=C\C/C=C\C/C=C\CCCC(=O)NCC(=O)O`: the activity change, negative = inhibition is -1.65% [at 5.2 µM] in [1] and -9.07% [at 5.34 µM] in assay [3]. For the same compound, in [2], the activity change, negative = cytotoxicity is -23.3% [at 5.34 µM]. Also, the Potency entry in [4] and in assay [8] was “inactive” throughout. Also, the compound was classed as inactive in assay [5], in [6] and in assay [7].

As for `CCC1(c2ccc(N)cc2)CCC(=O)NC1=O` (stereo not given), the Potency result in assay [9], in assay [4] and in assay [8] was “inactive” throughout. The outcome in assay [5], in assay [6] and in assay [7] was inactive.

As to `O=C(CCCN1CCC2(CC1)C(=O)NCN2c1ccccc1)c1ccc(F)cc1`, the Potency entry in [1], in [3], in assay [4] and in [8] was “inactive” throughout. The compound was called inactive in [2], in assay [10], in [6] and in assay [7].

In the case of `CN(C)CCc1c[nH]c2cccc(OP(=O)(O)O)c12`, the Potency result in assay [1] is “inactive”.

Turning to `COc1cc(CC(C)N)cc(OC)c1OC` (stereo not given), in assay [1], the Potency entry is “inactive”.

As for `Cc1nnc2n1-c1ccc(Cl)cc1C(c1ccccc1)=NC2`, the Potency result in assay [1] and in assay [3] was “inactive” in each case. Further, the compound was called inactive in assay [2] and in [10].

For the compound `C[C@]12CCC(=O)C=C1CC[C@@H]1[C@@H]2CC[C@@]2(C)[C@H]1CC[C@]2(C)O`, the Potency entry in [1] was “inactive”.

Turning to `COc1cc(CCN)cc(OC)c1OC`, the Potency result in [1] was “inactive”.

`O=c1oc2ccccc2c(O)c1Cc1c(O)c2ccccc2oc1=O`: the Potency result in assay [1] and in assay [3] was “inactive” in each case. The outcome in [2] was inactive.

Regarding `C[C@]12CC[C@@H]3c4ccc(OC(=O)N(CCCl)CCCl)cc4CC[C@H]3[C@@H]1CC[C@@H]2OP(=O)(O)O`, in [1], the Potency entry is “inactive”.

As to `CCOP(=S)(OCC)Oc1ccc2c(C)c(Cl)c(=O)oc2c1`, the Potency entry in assay [1] was “inactive”. The outcome in assay [2] and in assay [10] was inactive. For the same compound, the Potency in assay [3] is 8.09 µM (active).

As to `CCCCCCCCCC(=O)O[C@H]1CC[C@H]2[C@@H]3CCC4=CC(=O)CC[C@@H]4[C@H]3CC[C@]12C`, the Potency entry in [1] and in assay [3] was “inactive” in each case. In addition, the compound was called inactive in [2] and in assay [10].

Regarding `Cc1ncsc1CCCl`, the Potency entry in assay [1], in assay [3], in assay [4] and in [8] was “inactive” each time. For the same compound, the call in [2], in [5], in [6] and in [7] was inactive.

On to `CC(C)c1cccc(C(C)C)c1O`, for which the Potency result in assay [1], in [3] and in assay [8] was “inactive” each time. For the same compound, the outcome in assay [2], in assay [10], in [5], in assay [6] and in assay [7] was inactive. Further, in [4], the Potency is 4.47 µM (active).

Regarding `NCCc1ccc(O)cc1`, the Potency entry in assay [1], in assay [3] and in assay [4] was “inactive” in each case. Moreover, the call in assay [2], in [10], in assay [5], in assay [6] and in [7] was inactive.

On to `C=CCN1C[C@H](C)N([C@H](c2ccc(C(=O)N(CC)CC)cc2)c2cccc(OC)c2)C[C@H]1C`, for which, in assay [1], the Potency result was “inactive”.

Consider `CCN(CC)CCc1c[nH]c2ccccc12`, for which the Potency entry in assay [1] is “inactive”.

`Oc1ccc(Cl)cc1`: the Potency result in assay [1] and in assay [3] was “inactive” each time. For the same compound, in [2], the call was inactive.

Regarding `Nc1nc(N)nc(NC2CC2)n1`, the Potency result in [1] and in assay [3] was “inactive” each time. Further, the call in [2] was inactive.

Consider `CCN[C@@H](C)Cc1ccccc1`, for which the Potency result in assay [1] was “inactive”.

With `CNC(C)(C)Cc1ccccc1`, the Potency entry in assay [1] and in assay [3] was “inactive” in each case. Besides, in assay [2], the result was inactive.

For `C[C@](O)(CS(=O)(=O)c1ccc(F)cc1)C(=O)Nc1ccc(C#N)c(C(F)(F)F)c1`, in assay [1], the Potency entry was “inactive”. Also, the Potency in assay [3] is 16.1 µM (active).
